HCMV inh: inhibitors of human cytomegalovirus; HFF cells, HCMV-luciferase reporter, 72 h; active compounds read low; activity change, negative = inhibition, % at 57.5 µM; hit rate 4.5% among 410,000; in the data active = activity change below about -60%; inconclusive = no clear call, values can overlap the other calls; inactive = above about -39%
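Compounds were evaluated in HFFs infected with an HCMV luciferase reporter virus (MOI 1 PFU/cell). Luciferase in lysates collected 72 h post infection served as the replication measure.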
Giardia FBPA inh: Giardia lamblia aldolase inhibition; purified Giardia FBPA; AID 2451; Potency, µM (top dose mostly 59.6 µM), hits mostly inhibitors; hit rate 0.71% among 290,000; A8B2U2; also: nearly all actives have a fitted effect of over 55% in size
Target sequence (A8B2U2 whole entry, looked up): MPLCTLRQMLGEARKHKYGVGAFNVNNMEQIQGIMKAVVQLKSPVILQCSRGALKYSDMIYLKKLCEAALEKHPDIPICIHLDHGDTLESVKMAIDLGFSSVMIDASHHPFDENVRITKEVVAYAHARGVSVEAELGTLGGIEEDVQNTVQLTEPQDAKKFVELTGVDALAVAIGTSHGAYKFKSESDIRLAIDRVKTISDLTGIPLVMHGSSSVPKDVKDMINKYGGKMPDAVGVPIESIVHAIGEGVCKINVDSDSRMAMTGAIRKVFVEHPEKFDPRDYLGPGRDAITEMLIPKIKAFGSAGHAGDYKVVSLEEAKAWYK
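Giardia FBPA (40 nM reagent) was preincubated 10 min at RT with compound (up to 57.5 uM final), then substrate plus GAPDH/TPI/NAD/arsenate coupling system with diaphorase/resazurin was added; resorufin fluorescence (525/598 nm) was read after 20 min.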
Pf growth 48h: inhibits P. falciparum growth in the first generation, 48 h; P. falciparum luciferase growth in erythrocytes, 48 h; Potency, µM (series often up to 28.7 µM), most hits filed as inhibitors; hit rate 5.9% among 310,000; AID 504832
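Cell-based growth assay: transgenic P. falciparum expressing firefly luciferase, cultured in red cells within RPMI 1640 containing 0.5% w/v Albumax, 24 mM bicarbonate and gentamycin. A drop in luciferase activity indicates inhibition.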
Sm TGR block: blocks Schistosoma mansoni thioredoxin glutathione reductase; hit rate 3% among 360,000; Potency, µM (top dose mostly 114 µM), hits mostly inhibitors; Q962Y6; purified TGR, DTNB reduction, TNB absorbance 405 nm; also: nearly all actives have a fitted effect of over 60% in size
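TGR 20 nM + NADPH 100 uM (dispensed conc.), cpd preinc 15 min RT; start with NADPH (500 uM addition) then DTNB (15 mM addition). Kinetic TNB absorbance, 405 nm filter. Four-parameter Hill fit across titration.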
Pf growth 96h: inhibits malaria parasite growth, 96 h | Potency, µM (doses to about 28.7 µM), usual class: inhibitors | P. falciparum luciferase reporter growth, 96 h | hit rate 6.9% among 320,000
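96 h incubation, 37 C, 5% CO2, of luciferase-reporter P. falciparum-infected RBCs (2% hematocrit, 0.05% parasitemia final) with test compounds; endpoint luminescence.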
Each line names hits and unclear results; the compound was inactive in the other large screens; ! = not confirmed by another sample. Hits are enriched below; roughly 14% of the tested compounds scored in any of these assays. Unless noted, calls follow the shape of the dose curve; as a rule, active = well fitted curve in the direction sought with a large enough effect; inconclusive = small, poorly fitted or top-dose-only effect, or another doubt; inactive = no such curve, though single readings can be large; an effect the other way counts as inactive or inconclusive.

Cc1nnc(-c2cccc(Br)c2)c2cn(-c3ccc(Br)cc3)nc12	HCMV inh -73.4, Pf growth 48h inconclusive, Pf growth 96h 2.62µM
O=C(O)c1cc(-c2ccco2)nc2ccccc12	Giardia FBPA inh inconclusive, Sm TGR block inconclusive
CCC(=O)NC(c1cc(Cl)c2ccccc2c1O)C(C)C (centres undefined)	Pf growth 48h inconclusive, Pf growth 96h inconclusive (no result: Giardia FBPA inh)
Oc1ccc(C[C@H]2CNCCN2CCCCC2CCCCC2)cc1	HCMV inh inconclusive, Pf growth 48h 8.28µM, Pf growth 96h inconclusive (no result: Giardia FBPA inh)
COc1ccc(CN2C(=O)C(Cc3ccccc3)Nc3ncnc(N4CCN(c5ccccc5)CC4)c32)cc1 (centres undefined)	HCMV inh inconclusive, Pf growth 48h 2.6µM, Sm TGR block inconclusive, Pf growth 96h 6.6µM (no result: Giardia FBPA inh)
Cc1ccc(-c2nc3ncccn3c2Nc2ccc3c(c2)OCO3)o1	Sm TGR block inconclusive, Pf growth 96h inconclusive
COc1cc(/C=C2\C(=N)N3N=C(S(C)(=O)=O)SC3=NC2=O)ccc1OC(=O)c1ccco1	Sm TGR block inconclusive, Pf growth 96h inconclusive
Cc1ccc(N2C(=O)NC(=O)/C(=C\c3ccoc3)C2=O)cc1	Pf growth 96h inconclusive
O=c1c2ccccc2nc(/C=C/c2ccccc2F)n1-c1ccccc1O	HCMV inh -92, Pf growth 96h inconclusive
C[C@@H](CC(=O)O)[C@@H](N)C(=O)O	none (no result: HCMV inh, Pf growth 48h, Sm TGR block, Pf growth 96h)
CCOC(=O)CN1C(=O)C(CC)Oc2ccccc21 (centres undefined)	none (no result: Pf growth 96h)
CCc1ccc(-c2nnn(CC(=O)N(C3CCCC3)C3CCS(=O)(=O)C3)n2)cc1 (centres undefined)	Pf growth 48h inconclusive, Pf growth 96h inconclusive (no result: Giardia FBPA inh)
O=C(Nc1ccc(Cl)cc1)c1ccc(Br)cc1F	none
O=C(CSc1nc2cc(C(F)(F)F)ccc2n1Cc1ccccc1)NC1CCS(=O)(=O)C1 (centres undefined)	Pf growth 48h inconclusive, Pf growth 96h 12µM
Cc1ccc(C)n1C1C(=O)N(Cc2ccc(C(C)C)cc2)c2ccccc21 (centres undefined)	none (no result: Giardia FBPA inh, Pf growth 48h, Sm TGR block, Pf growth 96h)
CN1CCN(C(=O)c2ccccc2NC(=O)c2cccc(Cl)c2)CC1	HCMV inh inconclusive (no result: Giardia FBPA inh)
Cc1cc(NC(=O)c2cc(-c3cccc(OCC(C)C)c3)nc3ccccc23)no1	Pf growth 48h inconclusive, Pf growth 96h 2.3µM (no result: Giardia FBPA inh)
CCOC(=O)/C(=C/C=C1\Sc2ccccc2N1CC)C(C)=O	Pf growth 48h inconclusive (no result: HCMV inh)
Cn1c(CN2CCCC(C(=O)c3ccc4c(c3)OCO4)C2)nc2ccccc21 (centres undefined)	Pf growth 48h inconclusive, Pf growth 96h 9.28µM
Cc1ccc2nc(-c3cccnc3)cc(C(=O)N3CCN(c4ccc([N+](=O)[O-])cc4)CC3)c2c1	Pf growth 48h 10µM
CCN1CCN(CCCN(Cc2ccco2)C(=S)Nc2cccc(Cl)c2C)CC1	none
COc1ccccc1CN1CC(C(=O)NCc2nc3ccccc3n2C)CCC1=O (centres undefined)	HCMV inh -64 (no result: Giardia FBPA inh)
CC(C)C(=O)N1CCC(c2nc(-c3ccc(S(=O)(=O)N4CCCC4)cc3)no2)CC1	HCMV inh -73
CCc1nn2c(=O)cc(COc3ccc(/C=C(\C#N)C(=O)Nc4ccc(C)cc4)cc3)nc2s1	none (no result: Giardia FBPA inh, Pf growth 48h, Pf growth 96h)
COc1ccc(CNC(=O)C2CCN(S(=O)(=O)N3CCCCC3)CC2)cc1	none
COc1ccc(-c2nc(CSCC(=O)NCCc3ccccc3)c(C)o2)cc1	Sm TGR block inconclusive (no result: Giardia FBPA inh, Pf growth 48h, Pf growth 96h)
CCOC(=O)CCN1C(=O)[C@H]2[C@H]3[C@H](O)[C@H](O)C/C(=N/OCc4ccccc4)[C@H]3CC[C@@H]2C1=O	none (no result: HCMV inh, Pf growth 48h, Sm TGR block, Pf growth 96h)
COc1cc2c(c(OC)c1OC)-c1ccc(SC)c(=O)cc1C(NC(=O)c1ccccc1)CC2 (centres undefined)	HCMV inh -63 (no result: Giardia FBPA inh, Pf growth 48h, Sm TGR block, Pf growth 96h)
O=C(NC1CCN(Cc2ccccc2)CC1)c1cc(S(=O)(=O)Nc2ccc(F)cc2)ccc1Cl	Pf growth 48h 9.3µM, Pf growth 96h 9.3µM (no result: Giardia FBPA inh)
COc1ccccc1N1CCN(C(=O)Cn2ncc3c2-c2cc(C)ccc2OC3)CC1	none (no result: Giardia FBPA inh, Pf growth 48h, Pf growth 96h)
O=C1/C(=C/c2ccccc2)SC(=S)N1CCCC(=O)N1CCCCC1CCO (centres undefined)	HCMV inh -100.7, Pf growth 48h inconclusive, Pf growth 96h 7.38µM (no result: Giardia FBPA inh)
CCN1CCN(c2ccc(S(=O)(=O)N3CCOCC3)cc2NC(=O)c2ccc(Cl)s2)CC1	Pf growth 48h inconclusive, Pf growth 96h inconclusive (no result: Giardia FBPA inh)
CC1(C)CC(=O)C2=C(C1)OC(N)=C(C#N)C21C(=O)N(CN2CCOCC2)c2ccccc21 (centres undefined)	none
O=C(c1ccncc1)N1CCC[C@@]2(CCN(Cc3cc(C(F)(F)F)cc(C(F)(F)F)c3)C2)C1	none (no result: HCMV inh, Pf growth 48h, Sm TGR block, Pf growth 96h)
COc1ccc(-c2nn(CCC#N)cc2C(=O)NCc2ccccc2)cc1OC	Pf growth 96h 12µM
Cc1c([N+](=O)[O-])cc(C(=O)Nc2ccc(Cc3ccncc3)cc2)cc1[N+](=O)[O-]	Pf growth 48h 13µM
